Bioassay records from PubChem BioAssay.
Most compounds without a hit are left out; they make up all but 9.8% or so of the library.
HTT aggregate: mutant huntingtin aggregation inhibition; PC12 HttQ103-GFP aggregates, Acumen cytometry, 40 h; Potency, µM (top dose mostly 46.1 µM), most hits filed as inhibitors; 220,000 tested, 1.1% active; further: nearly all actives have a fitted effect of over 60% in size
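PC12 cells stably carrying ecdysone-inducible HTT exon 1 Q103–GFP were induced with tebufenozide (100 nM final) and treated with library compounds in titration. GFP aggregates in lysates were counted by laser scanning cytometry.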
CBFb RUNX1 block: blocks binding between human CBF-beta and RUNX1 | AlphaScreen CBFb-His/RUNX1-biotin binding, biochemical | Potency, µM (top dose mostly 59.8 µM), most hits filed as inhibitors | 230,000 tested, under 10 active | Q01196+Q13951
Target sequence (Q01196 whole entry, looked up): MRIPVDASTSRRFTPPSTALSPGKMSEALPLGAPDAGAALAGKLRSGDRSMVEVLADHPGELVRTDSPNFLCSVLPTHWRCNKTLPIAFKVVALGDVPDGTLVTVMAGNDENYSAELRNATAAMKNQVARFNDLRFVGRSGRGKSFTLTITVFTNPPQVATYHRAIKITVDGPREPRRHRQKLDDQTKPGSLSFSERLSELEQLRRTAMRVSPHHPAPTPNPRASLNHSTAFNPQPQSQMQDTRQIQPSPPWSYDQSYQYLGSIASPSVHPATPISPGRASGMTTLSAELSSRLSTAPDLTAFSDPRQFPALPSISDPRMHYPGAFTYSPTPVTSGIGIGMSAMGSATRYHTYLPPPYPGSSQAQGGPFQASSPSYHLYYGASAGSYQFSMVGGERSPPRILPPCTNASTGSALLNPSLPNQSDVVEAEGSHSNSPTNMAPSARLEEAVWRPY
Target sequence (Q13951 whole entry, looked up): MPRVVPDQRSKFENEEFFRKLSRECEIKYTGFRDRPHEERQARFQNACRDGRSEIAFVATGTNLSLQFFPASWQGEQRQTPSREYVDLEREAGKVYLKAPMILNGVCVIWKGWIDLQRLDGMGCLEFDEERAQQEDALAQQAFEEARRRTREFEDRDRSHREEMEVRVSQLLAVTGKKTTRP
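Bead-based AlphaScreen assay; binding partners His-tagged CBF-beta and biotinylated RUNX1 at 30 nM each. Compound exposure 15 min after a 20-min protein preincubation; bead step 90 min; all steps at room temperature.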
JMJD2E inh: blocks human JMJD2E demethylase activity. JMJD2E catalytic domain, FDH-coupled NADH fluorescence (FDH is formaldehyde dehydrogenase). Potency, µM (series often up to 57.1 µM), most hits filed as inhibitors. 230,000 tested, 1.6% active. AID 2147; active means well fitted inhibition curve with a large enough effect, not every such curve was filed as active; inconclusive means small, poorly fitted or top-dose-only effect, or another doubt; inactive means no such curve, though single readings can be large or run the other way; further: nearly all actives have a fitted effect of over 50% in size
ALDH1A1 block: blocks purified human ALDH1A1 activity; AID 1030; Purified ALDH1A1, NADH fluorescence, propionaldehyde substrate; Potency, µM (titrated, usually from 75.3 µM), most hits filed as inhibitors; 220,000 tested, 7.3% active; active means well fitted inhibition curve with a large enough effect, not every such curve was filed as active; inconclusive means small, poorly fitted or top-dose-only effect, or another doubt; inactive means no such curve, though single readings can be large or run the other way
HTT cytoprotect: protects HTT-Q103 PC12 cells, measured by ATP; Potency, µM (doses to about 56.4 µM), actives largely listed as activators; 230,000 tested, 0.14% active; AID 1471; PC12 HTT-Q103 induced, cytoprotection, ATP luminescence, 40 h; further: nearly all actives have a fitted effect of over 45% in size
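Readout: ATPlite luminescence (ATP level). Model: stable PC12, inducible Htt exon1 Q103-GFP. Inducer: tebufenozide, 100 nM final. Compounds: dose series. No G418 in medium.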
HPGD inh: blocks human HPGD enzyme activity | purified HPGD, NADH fluorescence kinetic, PGE2 substrate | P15428 | Potency, µM, most hits filed as inhibitors | 150,000 tested, 4.3% active; active means well fitted inhibition curve with a large enough effect, not every such curve was filed as active; inconclusive means small, poorly fitted or top-dose-only effect, or another doubt; inactive means no such curve, though single readings can be large or run the other way
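20 nM HPGD preincubated 15 min at room temperature with compound in 50 mM Tris-HCl pH 8, 0.01% Tween 20. Started with 1 mM NAD+ and 30 uM prostaglandin E2; NADH fluorescence (360/450 nm) read 5 times over 30-s intervals, last minus first.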
Each line names hits and unclear results; the compound was inactive in the other large screens; ! = a repeat was not active. Unless noted, the call rests on the fitted dose curve; in most records, active means well fitted curve in the direction sought with a large enough effect; inconclusive means small, poorly fitted or top-dose-only effect, or another doubt; inactive means no such curve, though single readings can be large; an effect the other way counts as inactive or inconclusive.

CN=c1scc(-c2cccs2)n1/N=C/c1ccc(O)c(O)c1O	HTT aggregate inconclusive, CBFb RUNX1 block inconclusive, JMJD2E inh 14µM, ALDH1A1 block 6.3µM, HPGD inh 5µM
O=C(CSc1nc2ccccc2[nH]1)N1CCN(S(=O)(=O)c2ccc(Cl)cc2)CC1	none
O=C(O)c1cc(NN=Nc2cccc([N+](=O)[O-])c2)cc([N+](=O)[O-])c1	ALDH1A1 block 20µM (no result: HPGD inh)
CSc1nc(/C=C2\C=Nc3ccccc32)c(O)n1C	HPGD inh 35µM
CCCc1nc(SCc2ccccc2Cl)n[nH]1	HPGD inh 13µM
COc1ccc(-c2csc(NC(=O)CSc3nnc(Nc4ccccc4C)s3)n2)cc1	ALDH1A1 block 25µM (no result: HPGD inh)
Cc1cn(C2OC(COC(=O)c3ccccc3)C(OC(=O)c3ccccc3)C2OC(=O)c2ccccc2)c(=O)[nH]c1=O (stereo not given)	none
FC(F)(F)c1cccc(N2CCN(C(=S)NC3CCCCC3)CC2)c1	HTT aggregate 22µM
CSCC(=O)N1CCCC(CNC(=O)c2ccc(-c3ccccc3)cc2)C1 (stereo not given)	ALDH1A1 block 4µM (no result: HPGD inh)
CC1CCCC(C)N1NC(=S)Nc1ccc(OC(F)F)cc1 (stereo not given)	ALDH1A1 block inconclusive
Cc1ccc(NC(=S)N2CCC(c3ccc(C)cc3)C2)cc1 (stereo not given)	ALDH1A1 block 28.2µM (no result: HTT aggregate, HPGD inh)
O=c1[nH]c2cc(NCCO)c([N+](=O)[O-])cc2[nH]1	none (no result: HTT cytoprotect, HPGD inh)
N#Cc1c(-c2cccc(F)c2)cc(-c2ccccc2)nc1Br	HPGD inh 18µM
Cc1cc(C)c(CN2CCN(Cc3ccc(C)o3)C(CCO)C2)c(-n2cccn2)c1 (stereo not given)	none (no result: HPGD inh)
O=C(CSc1nc2ccccc2c(=O)[nH]1)c1ccccc1	ALDH1A1 block inconclusive, HPGD inh 13µM
Cc1ccc2nc(NNC(=O)c3ccc(S(=O)(=O)N4CCc5ccccc5C4)cc3)sc2c1	none (no result: HTT cytoprotect)
CC(=O)/C(=N\Nc1ccccc1)Sc1cccc2cccnc12	CBFb RUNX1 block inconclusive
Cc1cc2c(cc1C)C(=O)NC(C)(C)C2	HTT aggregate 10µM
O=C(O)Cc1nn(Cc2ccc(Br)cc2F)c(=O)c2ccccc12	none
Cc1[nH][nH]c(=O)c1[C@@H](c1ccccc1[N+](=O)[O-])C(C#N)C#N	ALDH1A1 block 25µM (no result: HPGD inh)
CCn1c(CSc2ncccn2)nnc1SCC(=O)N1CCCCC1	ALDH1A1 block inconclusive (no result: HTT aggregate, HTT cytoprotect, HPGD inh)
O=c1c(O)c(-c2ccc(O)c(O)c2)oc2c(OC[C@@H]3O[C@@H](O)[C@@H](O)[C@H](O)[C@H]3O)c(O)cc(O)c12	JMJD2E inh 5µM, ALDH1A1 block inconclusive, HPGD inh inconclusive (no result: HTT aggregate)
CCOC(=O)c1cnc(-c2ccccc2)nc1-c1ccccc1	CBFb RUNX1 block inconclusive, ALDH1A1 block inconclusive (no result: HPGD inh)
O=C(NC1CCCCCC1)C(=S)N1CCOCC1	ALDH1A1 block 10µM (no result: HPGD inh)
Cc1ccc(S(=O)(=O)Nc2cccc(CP(=O)(c3ccccc3)c3ccccc3)c2)cc1	ALDH1A1 block 24µM (no result: HPGD inh)
O=C(NC(=S)NNC(=O)c1ccccc1F)c1cccnc1	ALDH1A1 block 7.1µM (no result: HPGD inh)
O=C(C1CCN(S(=O)(=O)N2CCC3(CC2)OCCO3)CC1)N1CCCCC1	HPGD inh 16µM (no result: HTT cytoprotect)
O=C(CCc1ccc(O)cc1)c1c(O)cc(O)cc1O	JMJD2E inh 32µM!, HPGD inh 35µM
CN(C)/[N+]([O-])=N/Oc1cc(ON=[N+]([O-])N2CCN(c3ncccn3)CC2)c([N+](=O)[O-])cc1[N+](=O)[O-]	none (no result: HTT aggregate, JMJD2E inh, ALDH1A1 block, HTT cytoprotect, HPGD inh)
CN(C1CCCCC1)S(=O)(=O)c1ccc(NC(=O)Cn2nc(-c3ccc(F)cc3)ccc2=O)cc1	JMJD2E inh inconclusive
O=S(=O)(NCC(c1cccnc1)N1CCOCC1)c1ccccc1 (stereo not given)	ALDH1A1 block 25µM (no result: HPGD inh)
Cc1ccc(Nc2nnc(SCC(=O)Nc3ccccc3[N+](=O)[O-])s2)cc1	none
Cc1nc(C)c(C(=O)NNS(=O)(=O)c2ccc([N+](=O)[O-])cc2)s1	none
COc1ccc(NC(=O)c2ccc3c(SCC(=O)O)c4c(nc3c2)CCCC4)c(OC)c1	ALDH1A1 block 7.94µM (no result: HPGD inh)
CC(NNC(=O)c1ccccc1)c1ccccc1 (stereo not given)	none (no result: CBFb RUNX1 block, JMJD2E inh, ALDH1A1 block, HPGD inh)
CC(C)[C@H](NC(=O)c1ccco1)C(=O)OCC(=O)Nc1cccc(F)c1	none (no result: HPGD inh)
Cn1c2c(c(=O)n(C)c1=O)C(NS(=O)(=O)c1ccccc1)(C(F)(F)F)C(=O)N2 (stereo not given)	HTT cytoprotect 3.55µM
NNc1nnnc2c1sc1nc(N3CCOCC3)c3c(c12)CCCC3	none (no result: ALDH1A1 block, HPGD inh)
COc1ccccc1/C=C(/CC(=O)NCc1ccc2c(c1)OCO2)c1nc2ccccc2s1	JMJD2E inh inconclusive, ALDH1A1 block 1.4µM
CC(=O)C1=C(C)NC(SCC(=O)c2ccc(Cl)cc2)=C(C#N)C1CC(C)C (stereo not given)	HTT aggregate inconclusive, ALDH1A1 block 14µM
Cn1c(=O)oc2cc(S(=O)(=O)NCCC(=O)Nc3ccc4c(c3)OCCO4)ccc21	none
O=C1NC(=S)S/C1=C\c1ccc(SCc2ccco2)o1	JMJD2E inh inconclusive, ALDH1A1 block 0.89µM, HPGD inh 7.1µM (no result: CBFb RUNX1 block)
Cc1ccccc1C1c2[nH]c3ccccc3c2CCN1C(=O)c1ccc(=O)n(C)n1 (stereo not given)	ALDH1A1 block 31.6µM (no result: HPGD inh)
O=C(Nc1ccc(-n2nncc2-c2ccco2)cc1)c1ccc(F)cc1	none
O=C(NCCC1=CCCCC1)c1cc(-c2ccncc2)nc2ccccc12	ALDH1A1 block inconclusive (no result: HPGD inh)
CN1CCN(C(=O)C2=C[C@H](c3csc4ccccc34)C[C@H](OCCCCO)O2)CC1	JMJD2E inh 22.4µM (no result: HPGD inh)
CC1CCc2sc(C(=O)NN)cc2C1 (stereo not given)	CBFb RUNX1 block inconclusive, ALDH1A1 block 7.1µM (no result: HPGD inh)
COc1cccc(CS(=O)(=O)c2nnnn2-c2ccccc2)c1	ALDH1A1 block 1µM, HTT cytoprotect inconclusive (no result: HTT aggregate)
C=CCc1cccc(CNc2nc3ccccc3n2C(C)C)c1O	HTT aggregate 18µM
COc1ccc(CCNC(=O)C(=O)NCc2ccc(C(C)C)cc2)cc1OC	ALDH1A1 block 0.79µM
Cc1ccc2[nH]cc(C(=O)NCc3cccs3)c(=O)c2c1	ALDH1A1 block 15.8µM
CS(=O)(=O)N(CC(=O)NCCSCc1c(F)cccc1Cl)c1cccc([N+](=O)[O-])c1	ALDH1A1 block inconclusive (no result: HPGD inh)
CC(C)N(C(=O)COC(=O)CNS(=O)(=O)c1ccccc1F)c1ccccc1	ALDH1A1 block inconclusive (no result: HPGD inh)
C=CC(C1=CC(=O)C(OC)=CC1=O)c1ccccc1 (stereo not given)	CBFb RUNX1 block inconclusive, JMJD2E inh 2.24µM, ALDH1A1 block 22.4µM, HPGD inh inconclusive (no result: HTT aggregate)
